Laboratory results taken from PubChem BioAssay AID1159554 (Broad Institute, 2015).
Screen size: about 94,000 compounds; about 2,100 (2.2%) were called active. Rule as the data show it: active = activity change below about -80%; inconclusive = no clear call, values can overlap the other calls; inactive = above that. What follows is part of a selection rich in actives, with near analogues and random picks from the rest.

assay: Dd2 malaria parasite growth inhibition – SYBR Green fluorescence, single dose replicates, primary screen (AID 1159554); details: P. falciparum Dd2 growth, 72 h, at 10 µM, hits give low values

Activity change, active:
Cc1noc(C)c1NC(=O)Nc1ccc2c(c1)CC(=O)N([C@@H](C)CO)C[C@@H](C)[C@H](CN(C)Cc1ccc(Oc3ccccc3)cc1)O2 -81.8%
CCC(=O)N1CC2(C1)CN(Cc1cc(F)ccc1F)[C@@H](CO)c1[nH]c3cc(OC)ccc3c12 -89.9%
O=C(c1ccccc1F)N1CC(=O)N2[C@H](CO)[C@H](c3ccc(-c4cccnc4)cc3)[C@H]2C1 -85.7%
O=C(C1CCCC1)N1CC(=O)N2[C@H](C1)[C@@H](c1ccc(-c3cccnc3)cc1)[C@@H]2CO -88.2%
CN(C)CC#Cc1ccc([C@@H]2[C@H](CO)N3C(=O)CN(C(=O)Cc4cccnc4)C[C@@H]23)cc1 -85.1%
COc1ccc(NC(=O)Nc2ccc3c(c2)C(=O)N([C@H](C)CO)C[C@@H](C)[C@H](CN(C)CC2CCCCC2)OCCCC[C@@H](C)O3)cc1 -85.2%
C[C@@H]1CCCCO[C@H](CN(C)C(=O)Nc2ccccc2)[C@H](C)CN([C@H](C)CO)C(=O)c2cc(NC(=O)Nc3ccccc3)ccc2O1 -88.7%
Cc1ccc(S(=O)(=O)N(C)C[C@H]2OCCCC[C@H](C)Oc3ccc(NC(=O)Cc4ccccc4)cc3C(=O)N([C@@H](C)CO)C[C@@H]2C)cc1 -81.9%
CCCN(C)C[C@@H]1Oc2cc(-c3cccc(C#N)c3)ccc2S(=O)(=O)N([C@@H](C)CO)C[C@@H]1C -82.2%
Cc1noc(C)c1S(=O)(=O)Nc1ccc2c(c1)C(=O)N([C@@H](C)CO)C[C@H](C)[C@@H](CN(C)C(=O)Nc1cccc3ccccc13)OCCCC[C@H](C)O2 -88.5%
COc1ccc(S(=O)(=O)N(C)C[C@H]2Oc3c(NC(=O)Nc4cccc5ccccc45)cccc3C(=O)N([C@@H](C)CO)C[C@H]2C)cc1 -88.1%
CCS(=O)(=O)N1CCC2(CC1)CN(Cc1ccc3c(c1)OCO3)[C@H](CO)c1[nH]c3cc(OC)ccc3c12 -89.1%

Activity change, inactive:
COc1ccc(NC(=O)Nc2ccc3c(c2)[C@H]2C[C@H](CC(=O)NC4CCCC4)O[C@@H](CO)[C@H]2O3)cc1 4.95%
CCS(=O)(=O)N1CCC2(CC1)CN(S(=O)(=O)c1ccc(C)cc1)[C@H](CO)c1[nH]c3cc(OC)ccc3c12 -53.4%
C[C@H](CO)N1C[C@H](C)[C@H](CN(C)Cc2ccc(Cl)c(Cl)c2)OCCCC[C@H](C)Oc2ccc(NC(=O)NC3CCCCC3)cc2C1=O -14.4%
C[C@@H]1CN([C@@H](C)CO)C(=O)c2cccc(NC(=O)c3ccc(-c4nccs4)cc3)c2O[C@@H]1CN(C)Cc1ccncc1 -15.6%
COc1cccc(S(=O)(=O)Nc2ccc3c(c2)[C@H]2C[C@H](CC(=O)O)O[C@H](CO)[C@H]2O3)c1 19%
CCCNC(=O)Nc1ccc2c(c1)C(=O)N(C)C[C@@H](OC)[C@@H](C)CN(Cc1ccccn1)[C@@H](C)CO2 -2.2%
O=C(NC1CCC1)[C@H]1[C@H](CO)[C@H]2Cn3c(ccc(-c4ccccc4)c3=O)[C@@H]1N2Cc1cocn1 10.7%
Cn1cnc(S(=O)(=O)NC[C@@H]2CC[C@@H]3[C@@H](CN3Cc3nccs3)O2)c1 28.5%
C[C@@H]1CCCCO[C@@H](CN(C)S(=O)(=O)c2cn(C)cn2)[C@@H](C)CN([C@@H](C)CO)C(=O)c2cc(NC(=O)Nc3ccc(C(F)(F)F)cc3)ccc2O1 -75.5%
O=C(Cc1cccnc1)N1CC(=O)N2[C@H](CO)[C@H](c3ccc(C#CC4CCCC4)cc3)[C@@H]2C1 -26.7%
O=C(Cc1cccnc1)N1CC(=O)N2[C@@H](CO)[C@H](c3ccc(C#CC4CC4)cc3)[C@@H]2C1 -6.96%
O=C(c1ccccc1F)N1CC(=O)N2[C@H](C1)[C@H](c1ccc(-c3ccc(F)cc3)cc1)[C@@H]2CO -63.7%
O=C(C1CCCC1)N1CC(=O)N2[C@@H](CO)[C@@H](c3ccc(-c4cccnc4)cc3)[C@@H]2C1 -20.4%
O=C(c1cccnc1)N1CC(=O)N2[C@H](CO)[C@H](c3ccc(-c4cccnc4)cc3)[C@@H]2C1 25.3%
O=C(c1ccccc1F)N1CC(=O)N2[C@H](CO)[C@@H](c3ccc(-c4cccnc4)cc3)[C@H]2C1 21.6%
COc1ccc(-c2ccccc2[C@H]2[C@@H](CO)N(C(=O)C3CCC3)[C@H]2C#N)cc1 17.9%
Cc1ccccc1S(=O)(=O)NCC[C@@H]1CC[C@H](NC(=O)C2CCCCC2)[C@@H](CO)O1 7.15%
COCC(=O)N1CCC2(CC1)CN(C(=O)Nc1ccccc1F)[C@@H](CO)c1c2c2ccc(OC)cc2n1C -32.4%
Cc1ccc(S(=O)(=O)N[C@@H]2CC[C@@H](CC(=O)O)O[C@@H]2CO)cc1 10.2%
O=C(C[C@@H]1CC[C@H]2[C@@H](COC[C@H](O)CN2S(=O)(=O)c2ccccc2)O1)NCCN1CCCC1 -4.83%
CC(C)NC(=O)Nc1ccc2c(c1)C(=O)N([C@H](C)CO)C[C@H](C)[C@H](CN(C)C(=O)Nc1ccc(C(F)(F)F)cc1)OCCCC[C@@H](C)O2 1.85%
O=C(C[C@@H]1C[C@@H]2c3cc(NC(=O)c4ccc5c(c4)OCO5)ccc3O[C@@H]2[C@H](CO)O1)NCCc1ccccc1 -3.19%
CNC(=O)C[C@@H]1CC[C@@H]2[C@@H](COc3ccc(NC(=O)c4ccc5c(c4)OCO5)cc3C(=O)N2C)O1 -13.2%
COc1ccc(NC(=O)N(C)C[C@H]2OCCCC[C@H](C)Oc3ccc(NS(=O)(=O)c4ccc(Cl)cc4)cc3C(=O)N([C@@H](C)CO)C[C@H]2C)cc1 -68.7%
COc1ccccc1S(=O)(=O)N[C@@H]1CC[C@@H](CCNC(=O)C2CCCCC2)O[C@@H]1CO -1.07%
COc1ccc2c3c(n(C)c2c1)[C@H](CO)N(C(=O)C1CCCC1)CC31CCN(C(=O)c2ccncc2)CC1 -53.1%
Cc1ccc(S(=O)(=O)Nc2ccc3c(c2)C(=O)N([C@@H](C)CO)C[C@@H](C)[C@@H](CN(C)Cc2ccc(C(=O)Nc4ccccc4N)cc2)O3)cc1 -61.1%
CC(=O)N1Cc2cc(C(=O)NCc3cc(F)cc(F)c3)nc(-c3cccc(C4=CCCC4)c3)c2[C@@H]1CCO -66.6%
C/C=C/c1ccc([C@@H]2[C@H](CO)N(S(=O)(=O)Cc3ccccc3)C23CN(C(=O)C2CCOCC2)C3)cc1 -52%
CC(C)NC(=O)Nc1ccc2c(c1)CC(=O)N([C@H](C)CO)C[C@@H](C)[C@@H](CN(C)Cc1ccc(C(=O)Nc3ccccc3N)cc1)O2 -49.7%
COc1cccc(-c2ccc([C@@H]3[C@@H](C#N)N(C(=O)c4ccccn4)[C@H]3CO)cc2)c1 -35.5%
Cc1ccc(-c2ccccc2[C@H]2[C@@H](C#N)N(c3ncc(-c4ccccc4)s3)[C@@H]2CO)cc1 -65.2%
COc1ccc(-c2ccc([C@@H]3[C@H](CN(C)S(C)(=O)=O)N[C@@H]3CO)cc2)cc1 -61.4%
CC(C)NC(=O)N1[C@@H]2CN(C(=O)Nc3ccc(F)cc3)c3ccccc3[C@@H]2[C@@H]1CO 18.6%
COc1ccc2c3c([nH]c2c1)[C@@H](CO)N(C(=O)NC(C)C)CC31CN(C(=O)C2CCCC2)C1 12.7%
Cc1ccc(S(=O)(=O)Nc2ccc3c(c2)CC(=O)N([C@H](C)CO)C[C@@H](C)[C@H](CN(C)Cc2ccc(C(F)(F)F)cc2)O3)cc1 32%
COc1ccccc1NC(=O)N1CC(=O)N2[C@@H](CO)[C@H](c3ccc(C#CC4CC4)cc3)[C@@H]2C1 -3.54%
Cc1ccc(-c2ccc3c(c2)O[C@@H](CN(C)C(=O)NC(C)C)[C@@H](C)CN([C@H](C)CO)S3(=O)=O)cc1 -34.3%
C[C@@H]1CN([C@@H](C)CO)C(=O)c2cc(NC(=O)Cc3ccccc3)ccc2O[C@@H](C)CCCCO[C@@H]1CN(C)C(=O)Nc1ccccc1 -51.5%
CCCNC(=O)N1CC2(CCN(Cc3ccc(F)cc3)CC2)c2c([nH]c3cc(OC)ccc23)[C@@H]1CO -77.7%
CC(C)NC(=O)Nc1ccc2c(c1)CC(=O)N([C@@H](C)CO)C[C@@H](C)[C@H](CN(C)CC1CC1)O2 1.75%
COCCNC(=O)[C@H]1[C@H](CO)[C@H]2Cn3c(ccc(-c4ccccc4F)c3=O)[C@H]2N1C(=O)C1CCC1 -8.98%
COc1ccc(S(=O)(=O)N(C)C[C@@H]2Oc3c(NC(=O)NC(C)C)cccc3C(=O)N([C@@H](C)CO)C[C@@H]2C)cc1 -6.46%
Cc1ccc(S(=O)(=O)N(C)C[C@H]2OCCCC[C@@H](C)Oc3ccc(NC(=O)Nc4ccc(F)cc4)cc3C(=O)N([C@@H](C)CO)C[C@H]2C)cc1 -68.1%
COc1ccc2c3c([nH]c2c1)[C@@H](CO)N(C(=O)CN1CCOCC1)CC31CCN(C)CC1 27%
COc1ccc2c3c([nH]c2c1)[C@@H](CO)N(Cc1ccccc1OC)CC31CCN(C)CC1 35.1%
O=C1CN(S(=O)(=O)Cc2ccccc2)C[C@@H]2[C@@H](c3ccc(C#Cc4ccccc4)cc3)[C@@H](CO)N12 -68.4%
COc1ccc2c3c(n(C)c2c1)[C@@H](CO)N(CC1CC1)CC31CN(C(=O)c2cccc(F)c2)C1 -33.2%
CCC(=O)Nc1ccc2c(c1)C(=O)N(C)C[C@@H](OC)[C@@H](C)CN(Cc1ccccc1F)[C@H](C)CO2 -23.2%
